# PubChem BioAssay AID1159580 (chemical genetic matrix, 2015)
# Several values for one entry are separate records, joined by “and”; a condition that tells them apart may be missing. Identical values can stand only once. The whole screen tested about 5,500 compounds, of which about 2,000 (36%) were called active. Another 18% or so got no clear call; they are omitted. Rule as the data show it: active = normalized growth mostly below about 0.91 (no sharp cut-off); inconclusive = no clear call, values can overlap the other calls; inactive = mostly above about 0.92. The list shows a part of the results.
# Test: chemical genetic growth profiling, strain panel (AID 1159580);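 also: tested at 20 µM; growth read once vehicle control cultures reached saturation at 30 °C; 1 = growth at the plate median or of vehicle wells; lower values mean less growth of the strain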
# Settings: S. cerevisiae deletion strains, growth OD
compound,measurement,setting,value
O=C(O)c1ccccc1-c1c2cc(Br)c(=O)cc-2oc2[c]([Hg])c(O)c(Br)cc12,normalized growth,"locus YAL013W, strain DEP1, stronger effect = lower value",0.0843 (active)
same,normalized growth,"locus YAL021C, strain ccr4, stronger effect = lower value",1.01 (inactive)
same,normalized growth,"locus YAL026C, strain drs2, stronger effect = lower value",1.04 (inactive)
same,normalized growth,"locus YAL030W, strain snc1, stronger effect = lower value",1.03 (inactive)
same,normalized growth,"locus YBL061C, strain skt5, stronger effect = lower value",1.04 (inactive)
same,normalized growth,"locus YBR009C, strain hhf1, stronger effect = lower value",1.03 (inactive)
same,normalized growth,"locus YBR021W, strain FUR4, stronger effect = lower value",0.61 (active)
same,normalized growth,"locus YBR023C, strain chs3, stronger effect = lower value",1.04 (inactive)
same,normalized growth,"locus YBR171W, strain sec66, stronger effect = lower value",1.06 (inactive)
same,normalized growth,"locus YBR229C, strain ROT2, stronger effect = lower value",0.972 (inactive)
same,normalized growth,"locus YBR231C, strain swc5, stronger effect = lower value",1.04 (inactive)
same,normalized growth,"locus YBR279W, strain paf1, stronger effect = lower value",0.594 (active)
same,normalized growth,"locus YCL011C, strain gbp2, stronger effect = lower value",1.05 (inactive)
same,normalized growth,"locus YCL016C, strain dcc1, stronger effect = lower value",1.06 (inactive)
same,normalized growth,"locus YCL029C, strain bik1, stronger effect = lower value",0.996 (inactive)
same,normalized growth,"locus YCR088W, strain abp1, stronger effect = lower value",1.03 (inactive)
same,normalized growth,"locus YDL005C, strain med2, stronger effect = lower value",1.02 (inactive)
same,normalized growth,"locus YDL035C, strain GPR1, stronger effect = lower value",0.453 (active)
same,normalized growth,"locus YDL040C, strain nat1, stronger effect = lower value",1.05 (inactive)
same,normalized growth,"locus YDL074C, strain BRE1, stronger effect = lower value",0.866 (inactive)
same,normalized growth,"locus YDL101C, strain DUN1, stronger effect = lower value",0.936 (inactive)
same,normalized growth,"locus YDL134C, strain PPH21, stronger effect = lower value",0.102 (active)
same,normalized growth,"locus YDL185W, strain tfp1, stronger effect = lower value",0.622 (active)
same,normalized growth,"locus YDL192W, strain arf1, stronger effect = lower value",0.0635 (active)
same,normalized growth,"locus YDR001C, strain nth1, stronger effect = lower value",1.04 (inactive)
same,normalized growth,"locus YDR069C, strain doa4, stronger effect = lower value",1.02 (inactive)
same,normalized growth,"locus YDR101C, strain arx1, stronger effect = lower value",1.01 (inactive)
same,normalized growth,"locus YDR137W, strain rgp1, stronger effect = lower value",1.2 [resistant] (active)
same,normalized growth,"locus YDR150W, strain NUM1, stronger effect = lower value",0.732 (active)
same,normalized growth,"locus YDR159W, strain sac3, stronger effect = lower value",1.05 (inactive)
same,normalized growth,"locus YDR162C, strain NBP2, stronger effect = lower value",0.736 (active)
same,normalized growth,"locus YDR195W, strain ref2",0.982 (inactive)
same,normalized growth,"locus YDR297W, strain sur2, stronger effect = lower value",1.04 (inactive)
same,normalized growth,"locus YDR318W, strain mcm21, stronger effect = lower value",0.07 (active)
same,normalized growth,"locus YDR334W, strain swr1, stronger effect = lower value",1.03 (inactive)
same,normalized growth,"locus YDR335W, strain msn5, stronger effect = lower value",1.03 (inactive)
same,normalized growth,"locus YDR388W, stronger effect = lower value",0.0603 (active)
same,normalized growth,"locus YDR392W, strain spt3, stronger effect = lower value",0.796 (inactive)
same,normalized growth,"locus YDR502C, strain sam2, stronger effect = lower value",0.814 (active)
same,normalized growth,"locus YEL003W, strain gim4, stronger effect = lower value",1.02 (inactive)
same,normalized growth,"locus YEL037C, strain rad23, stronger effect = lower value",1.03 (inactive)
same,normalized growth,"locus YEL061C, strain CIN8 (second series), stronger effect = lower value",1.05 (inactive)
same,normalized growth,"locus YEL061C, strain CIN8, stronger effect = lower value",0.984 (inactive)
same,normalized growth,"locus YER015W, strain faa2, stronger effect = lower value",1.04 (inactive)
same,normalized growth,"locus YER016W, strain bim1, stronger effect = lower value",1.06 (inactive)
same,normalized growth,"locus YER110C, stronger effect = lower value",0.655 (active)
same,normalized growth,"locus YER111C, strain swi4, stronger effect = lower value",1.03 (inactive)
same,normalized growth,"locus YER155C, strain BEM2 (second series), stronger effect = lower value",1.03 (inactive)
same,normalized growth,"locus YER155C, strain BEM2, stronger effect = lower value",1.02 (inactive)
same,normalized growth,"locus YER167W, strain BCK2, stronger effect = lower value",0.0686 (active)
same,normalized growth,"locus YFR010W, strain ubp6, stronger effect = lower value",1.02 (inactive)
same,normalized growth,"locus YGL078C, strain dbp3, stronger effect = lower value",0.0613 (active)
same,normalized growth,"locus YGL086W, strain mad1, stronger effect = lower value",0.0593 (active)
same,normalized growth,"locus YGL167C, strain pmr1, stronger effect = lower value",1.06 (inactive)
same,normalized growth,"locus YGL173C, strain kem1, stronger effect = lower value",0.973 (inactive)
same,normalized growth,"locus YGL227W, strain vid30, stronger effect = lower value",1.05 (inactive)
same,normalized growth,"locus YGL240W, strain doc1, stronger effect = lower value",1 (inactive)
same,normalized growth,"locus YGL248W, strain PDE1, stronger effect = lower value",0.0521 (active)
same,normalized growth,"locus YGL253W, strain hxk2, stronger effect = lower value",1.02 (inactive)
same,normalized growth,"locus YGR078C, strain PAC10, stronger effect = lower value",0.369 (active)
same,normalized growth,"locus YGR135W, strain pre9, stronger effect = lower value",0.0708 (active)
same,normalized growth,"locus YGR229C, strain SMI1, stronger effect = lower value",0.106 (active)
same,normalized growth,"locus YGR252W, strain gcn5, stronger effect = lower value",0.178 (active)
same,normalized growth,"locus YHR013C, strain ard1, stronger effect = lower value",0.121 (active)
same,normalized growth,"locus YHR027C, strain rpn1, stronger effect = lower value",1.01 (inactive)
same,normalized growth,"locus YHR030C, strain SLT2, stronger effect = lower value",0.146 (active) and 0.163 (active)
same,normalized growth,"locus YHR079C, strain IRE1 (second series), stronger effect = lower value",0.884 (active)
same,normalized growth,"locus YHR079C, strain IRE1, stronger effect = lower value",0.406 (active)
same,normalized growth,"locus YHR094C, strain hxt1, stronger effect = lower value",0.0904 (active)
same,normalized growth,"locus YHR129C, strain ARP1, stronger effect = lower value",0.939 (inactive)
same,normalized growth,"locus YHR142W, strain chs7, stronger effect = lower value",0.951 (inactive)
same,normalized growth,"locus YHR200W, strain rpn10, stronger effect = lower value",0.0659 (active)
same,normalized growth,"locus YIL066C, strain RNR3, stronger effect = lower value",0.0637 (active)
same,normalized growth,"locus YIL073C, strain SPO22, stronger effect = lower value",0.127 (active)
same,normalized growth,"locus YIL125W, strain kgd1, stronger effect = lower value",0.0621 (active)
same,normalized growth,"locus YIR030C, strain dcg1, stronger effect = lower value",1 (inactive)
same,normalized growth,"locus YJL092W, strain hpr5, stronger effect = lower value",1.04 (inactive)
same,normalized growth,"locus YJL095W, strain BCK1 (second series), stronger effect = lower value",1.03 (inactive)
same,normalized growth,"locus YJL095W, strain BCK1, stronger effect = lower value",0.834 (inactive) and 0.144 (active)
same,normalized growth,"locus YJL115W, strain asf1, stronger effect = lower value",1.03 (inactive)
same,normalized growth,"locus YJL129C, strain trk1, stronger effect = lower value",1.12 (inactive)
same,normalized growth,"locus YJL134W, strain LCB3, stronger effect = lower value",1.02 (inactive)
same,normalized growth,"locus YJL154C, strain vps35, stronger effect = lower value",1.04 (inactive)
same,normalized growth,"locus YJL164C, strain tpk1, stronger effect = lower value",1.01 (inactive)
same,normalized growth,"locus YJL166W, strain qcr8, stronger effect = lower value",1.02 (inactive)
same,normalized growth,"locus YJL168C, strain set2, stronger effect = lower value",0.0944 (active)
same,normalized growth,"locus YJL187C, strain SWE1 (second series), stronger effect = lower value",0.955 (inactive)
same,normalized growth,"locus YJL187C, strain SWE1, stronger effect = lower value",1.01 (inactive)
same,normalized growth,"locus YJR043C, strain POL32, stronger effect = lower value",0.868 (inactive)
same,normalized growth,"locus YJR066W, strain TOR1, stronger effect = lower value",0.439 (active)
same,normalized growth,"locus YJR075W, strain HOC1, stronger effect = lower value",0.946 (inactive)
